This is an account of results in PubChem BioAssay AID1022 (Emory University Molecular Libraries Screening Center, 2008).

Hit rate of the full screen: of about 220,000 compounds, about 3,300 (1.5%) were called active. The full list was thinned out, with actives kept by preference. Values without a mark were called inactive.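 Rule for the calls: active = compounds that cut the protein-peptide binding signal by more than 50% relative to plate controls in a single-dose test; inactive = the rest.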

The target of the test is Induced myeloid leukemia cell differentiation protein Mcl-1 (Homo sapiens) (UniProt Q07820). The test is described as follows: disruptors of Mcl-1 and Noxa BH3 peptide – biochemical, TR-FRET, 1536-well, primary screen (AID 1022).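 Note: His-tagged Mcl-1 with rhodamine Noxa BH3 peptide and terbium anti-His antibody; 0% = Mcl-1 plus Noxa peptide wells and 100% = peptide-only wells.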 To be noted: TR-FRET Mcl-1/Noxa peptide binding, 2 h; at 21.7 µM; active compounds read high.
Induced myeloid leukemia cell differentiation protein Mcl-1 (Homo sapiens), sequence (Q07820 whole entry, looked up): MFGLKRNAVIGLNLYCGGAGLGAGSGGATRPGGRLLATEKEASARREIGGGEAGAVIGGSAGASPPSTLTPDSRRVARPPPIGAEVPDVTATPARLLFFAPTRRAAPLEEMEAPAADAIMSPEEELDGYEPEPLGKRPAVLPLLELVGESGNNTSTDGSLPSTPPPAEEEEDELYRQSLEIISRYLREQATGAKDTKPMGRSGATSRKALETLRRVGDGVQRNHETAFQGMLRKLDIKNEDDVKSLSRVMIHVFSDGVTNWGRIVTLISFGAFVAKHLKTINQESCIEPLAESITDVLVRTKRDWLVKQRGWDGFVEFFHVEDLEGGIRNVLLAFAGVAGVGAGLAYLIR
With `O=S(=O)(NCCc1csc(-c2ccccc2)n1)c1cccnc1`, the inhibition (in general, the change of the read-out against control, counted positive when it falls) is -1.4%. With `CC/C=C/C(=O)N1CC2(CC(c3cccc(NC(=O)CC)c3)=NO2)C[C@H]1C(N)=O` (stereo not given in full), the inhibition is -7.66%. In the case of `O=C(Nc1cccc2ncccc12)C(Cl)(Cl)Cl` it was 11.1%; in that of `CCOC(=O)c1sc2nc(CSCC(=O)OCc3ccc(C(=O)OC)o3)[nH]c(=O)c2c1C`, 11.7%. In the case of `Cc1ccc(S(=O)(=O)Nc2nc3ccccc3s2)cc1[N+](=O)[O-]` it was 9.42%; in that of `CCOC(=O)CN(C)S(=O)(=O)c1ccc(-c2cc(C(=O)OC)sc2C(F)(F)F)cc1`, 11.3%; in that of `Nc1nnnn1/N=C/c1cc([N+](=O)[O-])ccc1O`, -18%. In the case of `COc1ccc(CCNC(=O)C2CC3Cn4c(nc5cc(C)c(C)cc54)C3N2C)cc1` (stereo not given) it was -4.09%; in that of `O=C(c1ccc(F)cc1)C1CCN(Cc2cn[nH]c2-c2ccccc2)CC1`, -14.2%.

Regarding `NC(N)=N/N=C/c1ccc(Cl)c([N+](=O)[O-])c1`, the inhibition is 8.52%. In the case of `Nc1nnn(CC(=O)N/N=C/c2ccccc2)n1` it was -7.14%; in that of `O=C(CN1C(=O)/C(=C\c2ccccc2F)SC1=S)Nc1nc2ccccc2s1`, 11.5%.

With `COc1ccccc1-n1c(SCC(=O)O)nc2sc3c(c2c1=O)CCC3`, the inhibition was 12.5%.

For `O=C(Nc1cccnc1)c1ccc(Cl)c([N+](=O)[O-])c1`, the inhibition is 14.2%. In the case of `COc1cc2c(cc1O)[C@H](Cc1ccc(Oc3cc(C[C@@H]4NCCc5cc(OC)c(O)cc54)ccc3O)cc1)NCC2` it was 64.4% (active).

On to `O=[N+]([O-])C(=c1ccc2c(c1)N1C3=C(CCCC3)CC3CCCCC31N=2)[N+](=O)[O-]` (stereo not given), for which the inhibition was 99.2% (active).

Take `CCOc1cc(/C=C(\C#N)c2nc(-c3cccs3)c(NC(C)=O)s2)ccc1O`: the inhibition is 24.5%. In the case of `O=S(=O)(c1ccc(Cl)cc1)N1CCCN(c2ccc(C(F)(F)F)cn2)CC1` it was 15.1%. In the case of `CN(C)/C=C(/C(=O)c1ccc(Cl)c(Cl)c1)c1nnnn1-c1ccccc1` it was -12.2%; in that of `Nc1nnnn1CC(=O)N/N=C/c1ccc(-c2cccc(Cl)c2)o1`, 39.1%; in that of `C=CCN1CC(C)/C(=N\O)CC1C` (stereo not given), 9.5%. In the case of `O=C(Nc1ccc(Cl)cc1)Nc1nnc(/C=C/c2ccccc2)s1` it was 91.2% (active); in that of `CCc1cc(C(=O)c2ccc(OC)cc2)c(NC(=O)CN2CCN(C)CC2)s1`, 0.41%.

Regarding `COCCn1nnnc1C(c1cc2ccc(OC)cc2[nH]c1=O)N1CCc2ccccc2C1` (stereo not given), the inhibition was 58.9% (active). In the case of `Cc1ccccc1NC(=S)Nc1cccc([N+](=O)[O-])c1` it was 11.3%; in that of `CN(C(=O)COC(=O)c1cc(-c2ccco2)nc2ccccc12)C1CCS(=O)(=O)C1` (stereo not given), 107% (active); in that of `O=C(NNC(=S)Nc1ccc(F)cc1)[C@H]1C[C@@H]1c1ccccc1`, -82.4%. With `COC(=O)c1sc2[nH]c(=S)n(N)c(=O)c2c1C`, the inhibition is 52.1% (active). In the case of `Fc1ccc(NC(=S)N2CCc3[nH]c4ccccc4c3C2)cc1` it was 14.9%. Regarding `O=C(Nc1ccc(Cl)cc1)Nc1ccc(Oc2cccnc2)nc1`, the inhibition was 26.5%.

`CCN(CC)N=Nc1cccc(NC(C)=O)c1`: the inhibition was 52.4% (active). Take `Cc1ccc(NC(=O)COC(=O)CCc2nc3ccccc3n2-c2ccccc2)c(C)c1`: the inhibition was 4.37%. For the compound `CC(=O)N1N=C(c2ccncc2)OC1(Cc1ccccc1)Cc1ccccc1`, the inhibition is 5.2%. The value for `O=C(O)CC1(CC(=O)Nc2cccc(C(F)(F)F)c2)CCCC1` was -33.1%; that for `CC(=O)N1C(=O)/C(=C2\SC(=S)N(NC(=O)c3ccc(O)cc3)C2=O)c2ccccc21` was 94.5% (active). The value for `NC(=O)c1ccc(NC(=O)COC(=O)c2ccc([N+](=O)[O-])cc2)cc1` was -10.3%; that for `Oc1ccc(N2CCN(C(=S)NCc3ccccc3)CC2)cc1` was 61.1% (active). In the case of `CCN(CC)c1ccc(/C=N/NC(=O)c2cnccn2)c(O)c1` it was 15.6%; in that of `CC(=O)Nc1cccc(C(=O)Nc2nc(C)cs2)c1`, 18.4%. Turning to `Cc1cc(C)c(C#N)c(N2CCC(C(N)=O)CC2)n1`, the inhibition was 6.16%. In the case of `CC(C)Cc1ccc(C(C)C(=N)N)cc1` (stereo not given) it was 4.15%; in that of `COc1ccc(OC)c(Nc2nc(-c3ccc(O)c(O)c3)cs2)c1`, 69.2% (active).

For the compound `O=C1CCCC(O)=C1N=Nc1ccc(S(=O)(=O)N2CCOCC2)cc1`, the inhibition is 23.9%.

As for `CCn1c(-c2cc(OC)ccc2OC)csc1=Nc1c(C)n(C)n(-c2ccccc2)c1=O`, the inhibition was 10.7%. The value for `O=C(CSc1nnc(-c2ccco2)n1CC1CCCO1)c1ccccc1` (stereo not given) was 5.57%; that for `O=C(NCc1ccccn1)c1ccc2nc(-c3ccco3)c(-c3ccco3)nc2c1` was 91.8% (active); that for `O=C(COc1ccccc1[N+](=O)[O-])N/N=C/c1ccc[nH]1` was -5.33%. The value for `CC(CCO)Nc1nc2c([nH]1)c(=O)n(C)c(=O)n2C` (stereo not given) was -3.43%. With `Cc1ccc(-c2cc(C(=O)NN)n[nH]2)o1`, the inhibition is 11.3%. The value for `O=C(Cn1cnc2cc([N+](=O)[O-])ccc2c1=O)NC(=O)NCc1ccccc1` was 53.5% (active).

Turning to `CCn1cc(C(=O)NCC2COc3ccccc3O2)c2cc(OC)c(OC)cc2c1=O` (stereo not given), the inhibition is -0.39%. With `O=C(Nc1ccccc1)c1nnsc1S(=O)(=O)c1ccc(Cl)cc1`, the inhibition is 68.7% (active). The value for `CCN(CCNC(=O)C1=C(C)C(=O)OC12CCC(C)CC2)c1ccccc1` (stereo not given) was -5.12%; that for `COc1cc(/C=N/Nc2nc3ccccc3s2)ccc1O` was 27.8%. The value for `O=C(Nc1ccc(Cl)cc1)/C(=C1\CCCN1)[N+](=O)[O-]` was 9.38%; that for `O=C(C1=C(O)C(=O)N(CCOCCO)C1c1ccccn1)c1cccs1` (stereo not given) was 11.8%.

With `Cc1cc(C)cc(NC(=O)C2CCN(c3nc(C)cc(C)n3)CC2)c1`, the inhibition is -11.6%. The value for `O=C(NCCN1CCOCC1)c1ccc2c(c1)N(Cc1ccc(Cl)cc1)CCS2` was 16.4%; that for `COc1cc(OC)cc(C(=O)OCC(=O)Nc2ccc(F)cc2F)c1` was 2.79%; that for `COc1ccc(COCCN2CCN(S(=O)(=O)c3ccccc3)CCC2=O)cc1` was 4.91%.

In the case of `S=c1[nH]nc(-c2cccnc2)n1/N=C/C(Cl)=C\c1ccccc1`, the inhibition was 32.3%. The value for `Oc1c(Cl)cc(Cl)c(Cl)c1Cc1c(O)c(Cl)cc(Cl)c1Cl` was 104% (active); that for `COc1cc(OC)c(C(=O)Nc2ccccc2-c2ccccc2)cc1OC` was 2.98%; that for `COCCN1C2=C(COC(C)(C)C2)C(=S)NC1c1ccccc1` (stereo not given) was 1.37%.

Take `Oc1c(C(c2ccccn2)N2CCOCC2)ccc2cccnc12` (stereo not given): the inhibition is 5.37%. The value for `O=C(OCC1O[C@@H](OC(=O)c2cc(O)c(O)c(O)c2)[C@@H](OC(=O)c2cc(O)c(O)c(O)c2)[C@@H](OC(=O)c2cc(O)c(O)c(O)c2)[C@@H]1OC(=O)c1cc(O)c(O)c(O)c1)c1cc(O)c(O)c(O)c1` (stereo not given in full) was 114% (active); that for `Cc1c(-c2cccc(Cl)c2)nc2ccccc2c1C(=O)OCC(=O)N(C)C1CCS(=O)(=O)C1` (stereo not given) was 13.3%. The value for `O=C(Cc1cccs1)Nc1nnc(C2CC2)s1` was -2.68%; that for `CC(C)NC(=O)NNc1c(Cl)cncc1Cl` was 3.37%. The value for `COc1ccc(Nc2cc(Cl)ccc2C(=O)O)cn1` was 11%.

Take `O=C(O)Cc1sc(-c2ccc(C(=O)O)cc2)nc1-c1ccccc1`: the inhibition was 15.3%. The value for `Cc1cc(=O)[nH]c(=S)[nH]1` was 4.28%; that for `Cc1nc(C(=O)N2CCCC(C(=O)c3ccc(Cl)cc3)C2)cs1` (stereo not given) was -4.61%. The value for `Cc1ccccc1Cn1c2ccccc2c2cnn(CC(=O)NCc3ccco3)c(=O)c21` was 6.08%; that for `S=C(NCCc1ccccc1)N1CCCCC1` was 21.5%. As for `Cc1noc(C)c1S(=O)(=O)Nc1cc(C(F)(F)F)ccc1N1CCOCC1`, the inhibition is -6.09%. `Cc1ccc(C(=O)NNC2=Nc3cc([N+](=O)[O-])ccc3OC2)cc1`: the inhibition is 8.97%. The value for `O=C(CSCC(=O)Nc1cccc([N+](=O)[O-])c1)Nc1ccccc1` was -8.73%; that for `Cc1cc(C)n(C(=O)c2ccc(C)c(S(=O)(=O)N3CCOCC3)c2)n1` was 72.5% (active). As to `COc1ccc(S(=O)(=O)N(CC(=O)N/N=C/c2ccccc2C(=O)O)c2ccccc2OC)cc1`, the inhibition is 12.8%. In the case of `C/C(=N\Nc1cccc(C(=O)O)c1)c1ccc2c(c1)Nc1ccccc1S2` it was 78.5% (active); in that of `O=C(C[n+]1ccc2c(c1)nnn2-c1ccccc1)c1ccc(Cl)cc1`, 4.1%; in that of `S=c1[nH]nc(-c2cc(-c3ccccc3)n[nH]2)n1/N=C/c1c2ccccc2cc2ccccc12`, 79.6% (active). In the case of `COc1ccc(Cn2c(O)c(/C=C3/C=CC=N3)c(=O)[nH]c2=O)cc1` it was 25%; in that of `Cc1ccc(NNC(=O)c2c(F)cccc2Cl)cc1Cl`, 0.81%. In the case of `C/C(=N\NC(=O)c1cccnc1)c1ccc(-c2ccccc2)cc1` it was 2.98%. Take `COc1ccc2nc(NC(=O)c3ccc(Br)s3)sc2c1`: the inhibition is 15.7%. In the case of `CC(C)(C)C(=O)CSc1nc2ccccc2o1` it was 8.46%. On to `CC(C)C(NC(=O)c1ccc(Cl)cc1)C(=O)O` (stereo not given), for which the inhibition was 1.56%. In the case of `CC(=O)Nc1ccc(CC#N)cc1` it was -4.22%; in that of `COc1ccc(/C=C/C(=O)Nc2ccc(C)cc2)cc1S(=O)(=O)N1CCOCC1`, 8.12%; in that of `Cc1cc(OCCCCOc2ccc(C#N)cc2)ccc1[N+](=O)[O-]`, 5.03%.

In the case of `O=C1N(c2ccccc2)C(=Nc2ccccc2)SC12CC2`, the inhibition is 1.01%. For `Cc1ccc(-c2n[nH]c(=S)n2/N=C/c2cc3c(cc2[N+](=O)[O-])OCO3)cc1`, the inhibition was 63.6% (active). In the case of `CN(C)c1nc(=Nc2cccc(Cl)c2)ss1` it was 13.4%.
